Here are results for 88 compounds from PubChem BioAssay AID588727 (Southern Research Specialized Biocontainment Screening …, 2011).

Among all 350,000 compounds or so, about 450 (0.13%) were called active. No rule for the calls is given here. The list is a sample of the results. Results with a measured potency or affinity are listed apart.

The nature of the assay: inhibitors of VEEV TC-83 cytopathic effect, confirmation, Vero cells (AID 588727). Conditions: VEEV TC-83 cytopathic effect inhibition, at 20 µM; hits give high values unless noted.
For orientation: inhibition means the percentage by which the read-out fell short of the control. As for `CCOC(=O)C1=C(COC(=O)c2cccc(NC(C)=O)c2)NC(=O)NC1C` (stereo not drawn), the inhibition was 1.96% (inactive).

As to `CCOC(=O)Cn1c(S(=O)(=O)Cc2ccc(F)cc2)nc(-c2ccccc2)c1-c1ccccc1`, the inhibition is 5.03% (inactive).

Take `C#CCn1c(S(=O)(=O)Cc2ccc(OC)cc2)nc(-c2ccccc2)c1-c1ccccc1`: the inhibition was 0.79% (inactive). Consider `CCOC(=O)Cn1c(S(=O)(=O)Cc2cccc(F)c2)nc(-c2ccccc2)c1-c1ccccc1`, for which the inhibition was 3.2% (inactive). As for `C#CCn1c(S(=O)(=O)Cc2ccccc2Cl)nc(-c2ccccc2)c1-c1ccccc1`, the inhibition is 1.45% (inactive).

`COC(=O)c1ccccc1-c1ccc(/C=N/Nc2nc(N3CCCC3)nc(N3CCCC3)n2)o1`: the inhibition is 9.1% (inactive). With `COc1ccc(S(=O)(=O)N2CCCc3ccccc32)cc1OC`, the inhibition result was “inactive”. As to `Cc1c(OCC(=O)N(C)C)ccc2c(-c3ccccc3)cc(=O)oc12`, the inhibition is 2.42% (inactive).

Regarding `Cn1cccc1C(=O)NC(=O)COC(=O)c1ccc(S(C)(=O)=O)cc1`, the inhibition is 1.82% (inactive).

Regarding `O=C(Nc1sc(-c2ccccc2)cc1C(=O)O)c1ccccc1`, the inhibition entry is “inactive”. Take `CCOC(=O)c1cc(-c2ccccc2)sc1NC(=O)C(C)(C)C`: the inhibition was 0.72% (inactive). Then `COC(=O)C1=C(CSCc2ccccc2)NC(=O)NC1c1cc(C)ccc1C` (stereo not drawn), with 1.95% (inactive); and `CCC(C)(C)NC(=S)Nc1ccc(-c2nc3ccc(C)cc3s2)cc1`, with 1.78% (inactive). The figure for `CNC(=S)Nc1ccc(-c2nc3ccc(C)cc3s2)cc1` is 5.72% (inactive). For `CCOC(=O)c1c(C)oc(NC(=O)CCl)c1C(=O)OCC`, the inhibition was 1.19% (inactive). Turning to `Cc1cc(C(=O)Nc2c(C)nn(Cc3ccccc3Cl)c2C)no1`, the inhibition was 1.51% (inactive). For the compound `Cc1nn(Cc2ccc(Cl)cc2)c(C)c1NC(=O)c1cc(C(C)C)on1`, the inhibition was 0.91% (inactive). The figure for `CNC(=O)c1cc(S(=O)(=O)Nc2ccc3c(c2)OCCO3)ccc1C` is 0.34% (inactive); for `C#CCOCCOCCOCCNc1nc(OC)nc(N2CCN(C(=O)[C@H](CCC(=O)O)n3cc(C(N)CO)nn3)CC2)n1` (stereo partly drawn) it is 1.77% (inactive). In the case of `CN1CCN(CC(=O)Nc2cc(N3CCOCC3)ccc2[N+](=O)[O-])CC1`, the inhibition was 0.32% (inactive).

`Cc1c(CCO)c(=O)[nH]n1C(=O)c1ccc(F)cc1`: the inhibition was 0.71% (inactive). For `Cc1c(CCO)c(=O)[nH]n1S(=O)(=O)c1ccc(F)cc1`, the inhibition entry is “inactive”. Turning to `CN1C(=O)C2(NCCc3c2[nH]c2ccccc32)c2ccccc21` (stereo not drawn), the inhibition was 1.48% (inactive).

As for `CC1=CC(C)(C)N2C(=O)C3(NCCc4c3[nH]c3ccccc43)c3cccc1c32` (stereo not drawn), the inhibition is 0.24% (inactive).

Consider `Cn1ncc([N+](=O)[O-])c1C(=O)Nc1ccc(C2CCCCC2)cc1`, for which the inhibition is 2.86% (inactive). For the compound `CCn1cc([N+](=O)[O-])c(C(=O)Nc2ccn(C34CC5CC(CC(C5)C3)C4)n2)n1`, the inhibition was 0.69% (inactive). The figure for `Cc1nn(C)c(C(=O)Nc2ccn(C34CC5CC(CC(C5)C3)C4)n2)c1[N+](=O)[O-]` is 0.3% (inactive). The figure for `Cn1cc([N+](=O)[O-])c(C(=O)Nc2ccc(C(=O)N3CCCCC3)cc2)n1` is 10.8% (inactive); for `CCOc1ccc(S(=O)(=O)N2CCCCC2)cc1NC(=O)C1=COCCO1` it is 10.1% (inactive); for `O=C1NC2=C(C(=O)CCC2)C(c2ccc([N+](=O)[O-])cc2)N1` (stereo not drawn) it is “inactive”. On to `COc1ccccc1N1CCN(C(=O)c2cccc(S(=O)(=O)N3c4ccccc4CC3C)c2)CC1` (stereo not drawn), for which the inhibition was 5.41% (inactive). The figure for `CN(CC(=O)Nc1ccccc1Br)C(=O)c1cccc(S(=O)(=O)N2CCc3ccccc32)c1` is 7.03% (inactive); for `O=C(c1cccc(S(=O)(=O)N2CCc3ccccc32)c1)N1CCc2ccccc2C1` it is 6.28% (inactive). In the case of `O=C(c1cccc(S(=O)(=O)N2CCc3ccccc32)c1)N1CCOCC1`, the inhibition is 1.59% (inactive). The figure for `NS(=O)(=O)c1ccc(CNC(=O)c2cccc(S(=O)(=O)N3CCc4ccccc43)c2)cc1` is 2.16% (inactive); for `CC(=O)N1CCN(C(=O)c2cccc(S(=O)(=O)N3c4ccccc4CC3C)c2)CC1` (stereo not drawn) it is “inactive”. With `COc1cc2c(cc1OC)CN(C(=O)c1cccc(S(=O)(=O)N(C)C)c1)CC2`, the inhibition was 1.42% (inactive). With `COc1ccc(N2CCN(C(=O)c3cccc(S(=O)(=O)N4CCc5ccccc54)c3)CC2)cc1`, the inhibition is 4.71% (inactive). For the compound `CC(C)OC(=O)CSc1nnc(CNc2ccc(Cl)cc2)n1Cc1ccccc1`, the inhibition entry was “inactive”. Then `Cc1cc(/N=C/C=C2/N(C)c3ccccc3C2(C)C)n(CCC#N)n1`, with 1.39% (inactive). `CC(=O)Nc1c2c(nn1-c1cccc(Cl)c1)CS(=O)(=O)C2`: the inhibition entry was “inactive”.

On to `O=C(COC(=O)/C=C/c1ccc(F)cc1)NC1CCCC1`, for which the inhibition was 2.24% (inactive). The entry for `Cn1nnnc1Sc1ncnc2scc(-c3ccc(C(F)(F)F)cc3)c12` is “inactive”; for `CCCCCC1CC(CC(=O)Nc2ccc([N+](=O)[O-])cc2)OC1=O` (stereo not drawn) it is “inactive”; for `NC(=NC1CCCCC1)c1ccc(Cl)cc1` it is 0.26% (inactive). The figure for `CCCCn1c(=O)[nH]c(=O)c2c1nc(CN(C)Cc1cccc(OC)c1OC)n2CCC` is 6.28% (inactive). Take `CCCCCC(=O)N1C[C@@H](n2cc(COC(=O)c3ccccc3)nn2)[C@H](O)C[C@@H]1c1ccc(OC)cc1`: the inhibition was 0.24% (inactive). Turning to `Cc1cccc(-n2ncc3c(N4CC(C)CC(C)C4)ncnc32)c1` (stereo not drawn), the inhibition was 1.8% (inactive).

For `Cc1cccc(C(=O)NCCNC(=O)c2cccc(C)c2)c1`, the inhibition result is “inactive”. For the compound `CNC(=O)C1=C(C)Nc2nc3ccccc3n2C1c1ccc(F)cc1` (stereo not drawn), the inhibition was 0.17% (inactive). For the compound `O=C(CC(=O)c1cccc([N+](=O)[O-])c1)Nc1ccccc1Cl`, the inhibition result was “inactive”. For the compound `Cc1ccc(S(=O)(=O)N2C[C@@H](C)[C@]3(C2)[C@H](O)[C@H](OC(=O)NC2CC2)C[C@H]2C(=O)N(c4ccccc4)C(=O)[C@H]23)cc1`, the inhibition was 11.5% (inactive).

With `Cc1ccc(S(=O)(=O)N2C[C@@H](C)[C@]3(C2)[C@H](O)[C@H](OC(=O)NCc2ccccc2)C[C@H]2C(=O)N(c4ccccc4)C(=O)[C@H]23)cc1`, the inhibition is 5.33% (inactive). In the case of `COCCNC(=O)CN(c1ccc(OC)c(OC)c1)S(=O)(=O)c1ccc(C)cc1`, the inhibition is 1.04% (inactive).

In the case of `COC(=O)c1ccc(-n2c(C)cc(C(=O)COC(=O)CNS(=O)(=O)c3ccc(C)cc3)c2C)cc1`, the inhibition is 0.63% (inactive). As for `CC(=O)Nc1ccc(NC(=O)c2c(C)nn(Cc3ccccc3Cl)c2C)cc1`, the inhibition result is “inactive”. As to `CCC(CC)c1nnc(NC(=O)c2c(C)nn(Cc3ccccc3Cl)c2C)s1`, the inhibition is 7.55% (inactive). Turning to `CC1CC(=O)N(C)c2cc([N+](=O)[O-])ccc2N1` (stereo not drawn), the inhibition was 1.14% (inactive).

Consider `COC(=O)c1cccc(NC(=S)N2CCOCC2)c1`, for which the inhibition is 0.95% (inactive). Regarding `CCCCCC(=O)N1C[C@@H](n2cc(COC(=O)c3ccccc3)nn2)[C@H](O)C[C@@H]1c1ccccc1`, the inhibition entry is “inactive”. For the compound `c1ccc(-c2nc3c([nH]2)CCc2nonc2-3)cc1`, the inhibition was 2.3% (inactive). Regarding `COn1c(-c2ccccc2)nc2c1CCc1c-2no[n+]1[O-]`, the inhibition is 5.93% (inactive). For the compound `Cc1ccccc1CC(=O)c1ccc(O)c(C)c1O`, the inhibition was 5.23% (inactive). As for `CCc1ccc(NC(=O)CS(=O)CC(=O)Nc2ccc(-n3cnnn3)c(C)c2)cc1` (stereo not drawn), the inhibition was 2.1% (inactive). Take `CCNc1oc(/C=C/c2ccc(OCC)cc2)nc1C#N`: the inhibition was 6.65% (inactive).

For `CCOc1ccc(/C=C/c2nc(C#N)c(NCCCOC)o2)cc1`, the inhibition was 6.2% (inactive). With `CC1=C(C(=O)Nc2ccccn2)C(c2ccc(Br)cc2)NC(=S)N1` (stereo not drawn), the inhibition is 2.92% (inactive). `O=C(O)c1ccccc1Nc1ccc([N+](=O)[O-])cc1C(=O)O`: the inhibition entry is “inactive”. Turning to `O=C(O)c1cc([N+](=O)[O-])ccc1Nc1ccccc1`, the inhibition was 0.6% (inactive). `O=C(Nc1cccnc1)c1cccnc1Cl`: the inhibition was 0.62% (inactive). In the case of `CCOc1ccc(C(=O)Nc2ccc(N3CCN(C)CC3)cc2)cc1`, the inhibition is 2.08% (inactive). Take `CCCCOc1ccc(C(=O)Nc2ccc(N3CCN(C(C)=O)CC3)cc2)cc1`: the inhibition was 3.29% (inactive). In the case of `CCc1ccc(NC(=O)CC2C(=O)N(c3cccc(OC)c3)C(=O)N2CCOC)cc1` (stereo not drawn), the inhibition is 1.82% (inactive).

As to `Cc1cccc(N(Cc2ccccc2)C(=O)CSC(C)C(=O)Nc2cc(C)on2)c1` (stereo not drawn), the inhibition was 7.94% (inactive). Regarding `Cc1cc(NC(=O)C(C)SCC(=O)OCC(=O)N(Cc2ccccc2)C(C)(C)C)no1` (stereo not drawn), the inhibition was 1.5% (inactive).

In the case of `CCOC(=O)Cn1cc(C(=O)C2CC2)c2ccccc21`, the inhibition was 1.2% (inactive). Then `COc1cccc(-n2c(CN3CCN(c4ccccc4)CC3)nc3ccc([N+](=O)[O-])cc3c2=O)c1`, with 2.74% (inactive); and `O=c1c2cc([N+](=O)[O-])ccc2nc(CN2CCN(c3ccccn3)CC2)n1-c1ccccc1F`, with 1.21% (inactive); and `COc1cccc(-n2c(CN3CCOCC3)nc3ccc([N+](=O)[O-])cc3c2=O)c1`, with 7.79% (inactive).

As to `CCC(CC)N1CCN(Cc2nc3ccc([N+](=O)[O-])cc3c(=O)n2-c2ccccc2F)CC1`, the inhibition is 22.2% (inactive). Then `COc1cc(NC(=O)c2sc3ncn(CC(=O)N4CCCCC4C)c(=O)c3c2C)cc(OC)c1OC` (stereo not drawn), with 11.6% (inactive); and `Cc1ccc(CN2CC(C(=O)NNC(=O)c3ccc(F)cc3)CC2=O)cc1` (stereo not drawn), with “inactive”.

`COCCCNC(=O)c1cc(-c2cccnc2)nc2ccccc12`: the inhibition result is “inactive”.

As to `COCCNC(=O)COC(=O)c1cc(-c2ccc(OC)cc2)nc2ccccc12`, the inhibition is 0.73% (inactive). Consider `CN(C)CCN(Cc1cc2cc3c(cc2nc1Cl)OCO3)C(=O)c1ccco1`, for which the inhibition is 1.49% (inactive). Regarding `Cc1cccc2cc(CN(CCN(C)C)C(=S)NCc3ccco3)c(=O)[nH]c12`, the inhibition is 6.74% (inactive). For `CCN(CC)CCNC(=O)c1cc2c(=O)n(CC)c3ccccc3c2s1`, the inhibition is 8.46% (inactive). On to `CC1(C)NC(=O)N(CC(O)CN2CCOCC2)C1=O` (stereo not drawn), for which the inhibition is 1.64% (inactive).
